Measurements: PubChem BioAssay (EPA / NIEHS)
Where “and” joins values, the source holds several entries; their conditions need not be identical. Equal values may be shown once. A structure can be active in one record and inactive in another. Calls of active or inactive are those of the source. The calls were made as follows: active = hit-call score of the fitted dose curve at least 0.9, where 1 is the maximum; inactive = score below 0.9.

Key:
[1] = read-out: Monocyte Chemoattractant Protein-1 (MCP1), CCL2 (gene 6347); assay: BSK_BF4T_MCP1: BioMAP Diversity Plus: BF4T Assay for Monocyte Chemoattractant Protein-1 (MCP1) Biomarker Activity (AID 2284259); conditions: primary human bronchial epithelial cells with fibroblasts
In short: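 Co-culture of bronchial epithelial cells and dermal fibroblasts dosed with chemical; MCP-1 measured by ELISA 24 h later. Activity fitted in positive direction versus DMSO; cytotoxicity checked by SRB staining in parallel cultures.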

[2] = read-out: Intercellular Adhesion Molecule 1 (ICAM1), ICAM1 (gene 3383); assay: BSK_BF4T_ICAM1: BioMAP Diversity Plus: BF4T Assay for Intercellular Adhesion Molecule 1 (ICAM1) Biomarker Activity (AID 2284260); conditions: primary human bronchial epithelial cells with fibroblasts
In short: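 Co-culture of human bronchial epithelial cells and dermal fibroblasts exposed 24 h to chemical; cell-surface ICAM-1 quantified by ELISA. Parallel SRB total-protein staining assessed cytotoxicity; activity fitted relative to DMSO.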

[3] = read-out: Interleukin-8 (IL8), CXCL8 (gene 3576); assay: BSK_MyoF_IL8: BioMAP Diversity Plus: MyoF Assay for Interleukin-8 (IL8) Biomarker Activity (AID 2284261); conditions: primary human lung fibroblasts
In short: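 IL-8 levels were measured by ELISA in human lung fibroblasts harvested 24 h after compound addition. Responses were analysed as gain of signal over the DMSO baseline.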

CD90, THY1 (gene 7070) = assay: BSK_BF4T_CD90: BioMAP Diversity Plus: BF4T Assay for CD90 Biomarker Activity (AID 2284262); conditions: primary human bronchial epithelial cells with fibroblasts
In short: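 Co-culture of human bronchial epithelial cells and dermal fibroblasts, 24 h compound exposure. Cell-surface CD90 measured by ELISA relative to DMSO; parallel SRB total-protein staining for cytotoxicity.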

[4] = read-out: Interleukin-8 (IL8), CXCL8 (gene 3576); assay: BSK_BF4T_IL8: BioMAP Diversity Plus: BF4T Assay for Interleukin-8 (IL8) Biomarker Activity (AID 2284263); conditions: primary human bronchial epithelial cells with fibroblasts
In short: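 Human bronchial epithelial cells with dermal fibroblasts co-culture; IL-8 measured by ELISA 24 hours after dosing, fitted vs DMSO. Cytotoxicity tracked in parallel cultures by SRB total-protein staining.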

Decorin, DCN (gene 1634) = assay: BSK_MyoF_Decorin: BioMAP Diversity Plus: MyoF Assay for Decorin Biomarker Activity (AID 2284265); conditions: primary human lung fibroblasts
In short: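 Compound is added to lung fibroblast cultures; cells incubate 24 h; decorin is then measured by ELISA; the response is analysed upward against DMSO controls.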

[5] = BSK_MyoF_SRB: Viability Assessment in the BioMAP Diversity Plus: MyoF Assay (AID 2284267); conditions: primary human lung fibroblasts;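 also: total protein by SRB absorbance in parallel cultures as cytotoxicity measure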
In short: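 Read-out is SRB absorbance at 560 nm, reflecting total protein in parallel lung fibroblast cultures harvested 24 h after compound addition. Cells were TCA-fixed (10%) and stained with 0.1% SRB; activity is referenced to DMSO.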

[6] = read-out: Matrix Metallopeptidase 1 (MMP1), MMP1 (gene 4312); assay: BSK_MyoF_MMP1: BioMAP Diversity Plus: MyoF Assay for Matrix Metallopeptidase 1 (MMP1) Biomarker Activity (AID 2284268); conditions: primary human lung fibroblasts
In short: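 Lung fibroblast cultures were dosed with test chemicals and, after 24 h, MMP1 levels were measured by ELISA; responses were referenced to DMSO and analysed for increases.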

[7] = read-out: TIMP metallopeptidase inhibitor 1 (TIMP1), TIMP1 (gene 7076); assay: BSK_MyoF_TIMP1: BioMAP Diversity Plus: MyoF Assay for TIMP metallopeptidase inhibitor 1 (TIMP1) Biomarker Activity (AID 2284269); conditions: primary human lung fibroblasts
In short: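 ELISA read-out of TIMP-1 from primary human lung fibroblast cultures 24 h after compound dosing; gain of signal relative to DMSO vehicle baseline defines activity.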

[8] = read-out: Matrix Metallopeptidase 1 (MMP1), MMP1 (gene 4312); assay: BSK_BF4T_MMP1: BioMAP Diversity Plus: BF4T Assay for Matrix Metallopeptidase 1 (MMP1) Biomarker Activity (AID 2284270); conditions: primary human bronchial epithelial cells with fibroblasts
In short: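 Co-culture of human bronchial epithelial cells and dermal fibroblasts; MMP-1 levels measured by ELISA 24 hours after chemical dosing, relative to DMSO. Cytotoxicity checked in parallel cultures by SRB total-protein staining.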

[9] = read-out: Matrix Metallopeptidase 3 (MMP3), MMP3 (gene 4314); assay: BSK_BF4T_MMP3: BioMAP Diversity Plus: BF4T Assay for Matrix Metallopeptidase 3 (MMP3) Biomarker Activity (AID 2284271); conditions: primary human bronchial epithelial cells with fibroblasts
In short: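 Co-culture of human bronchial epithelial cells and dermal fibroblasts dosed 24 h; MMP-3 measured by ELISA, positive-direction fit versus DMSO. Cytotoxicity tracked by SRB total-protein staining (560 nm) in parallel cultures.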

[10] = read-out: Tissue plasminogen activator (tPA), PLAT (gene 5327); assay: BSK_BF4T_tPA: BioMAP Diversity Plus: BF4T Assay for Tissue plasminogen activator (tPA) Biomarker Activity (AID 2284272); conditions: primary human bronchial epithelial cells with fibroblasts
In short: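 tPA level quantified by ELISA at 24 h post-treatment in bronchial epithelial/dermal fibroblast co-cultures, gain of signal scored against DMSO baseline. Parallel cultures stained with 0.1% SRB (560 nm) to flag overt cytotoxicity.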

[11] = read-out: Plasminogen Activator Inhibitor-1 (PAI1), SERPINE1 (gene 5054); assay: BSK_BF4T_PAI1: BioMAP Diversity Plus: BF4T Assay for Plasminogen Activator Inhibitor-1 (PAI1) Biomarker Activity (AID 2284273); conditions: primary human bronchial epithelial cells with fibroblasts
In short: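 Co-culture of human bronchial epithelial cells and dermal fibroblasts exposed to compound for 24 h. PAI-1 measured by ELISA; activity fitted in positive direction versus DMSO. Parallel SRB staining assessed overt cytotoxicity.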

[12] = BSK_BF4T_SRB: Viability Assessment in the BioMAP Diversity Plus: BF4T Assay (AID 2284274); conditions: primary human bronchial epithelial cells with fibroblasts;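 as to AC50: total cell protein by sulforhodamine B staining as a cytotoxicity measure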
In short: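 Co-culture of human bronchial epithelial cells and dermal fibroblasts (BioMAP BF4T) exposed 24 h. Total protein by sulforhodamine B staining (0.1% SRB after 10% TCA fixation, 560 nm) in parallel cultures; fitted vs DMSO.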

[13] = read-out: urokinase Plasminogen Activator (uPA), PLAU (gene 5328); assay: BSK_BF4T_uPA: BioMAP Diversity Plus: BF4T Assay for urokinase Plasminogen Activator (uPA) Biomarker Activity (AID 2284275); conditions: primary human bronchial epithelial cells with fibroblasts
In short: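 Co-culture of human bronchial epithelial cells and dermal fibroblasts; uPA quantified by ELISA 24 hours after dosing, fitted relative to DMSO. Parallel SRB total-protein staining assessed overt cytotoxicity.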

[14] = read-out: Matrix Metallopeptidase 9 (MMP9), MMP9 (gene 4318); assay: BSK_BF4T_MMP9: BioMAP Diversity Plus: BF4T Assay for Matrix Metallopeptidase 9 (MMP9) Biomarker Activity (AID 2284276); conditions: primary human bronchial epithelial cells with fibroblasts
In short: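 Co-culture of human bronchial epithelial cells and dermal fibroblasts dosed for 24 h; MMP-9 quantified by ELISA and fitted upward versus DMSO. Cytotoxicity monitored in parallel cultures by SRB total-protein staining at the biomarker time point.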

[15] = read-out: Interleukin-8 (IL8), CXCL8 (gene 3576); assay: BSK_IMphg_IL8: BioMAP Diversity Plus: IMphg Assay for Interleukin-8 (IL8) Biomarker Activity (AID 2284277); conditions: primary human endothelial cells with macrophages
In short: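 Co-culture of human venular endothelial cells and macrophages exposed to chemicals for 24 h; IL-8 quantified by ELISA and compared against the DMSO baseline, with SRB total-protein staining in parallel cultures for cytotoxicity.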

[16] = read-out: Intercellular Adhesion Molecule 1 (ICAM1), ICAM1 (gene 3383); assay: BSK_BE3C_ICAM1: BioMAP Diversity Plus: BE3C Assay for Intercellular Adhesion Molecule 1 (ICAM1) Biomarker Activity (AID 2284278); conditions: primary human bronchial epithelial cells
In short: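 Human primary bronchial epithelial cultures; compound added; 24 h incubation; cell-surface ICAM-1 measured by ELISA; signal increase fitted relative to DMSO negative control.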

KRT18 (gene 3875) = assay: BSK_BF4T_Keratin818: BioMAP Diversity Plus: BF4T Assay for Keratin 818 Biomarker Activity (AID 2284266); conditions: primary human bronchial epithelial cells with fibroblasts
In short: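 Co-culture of human bronchial epithelial cells and dermal fibroblasts, chemical exposure 24 h. Keratin 8/18 measured by ELISA; positive-direction fit vs DMSO. SRB total protein run in parallel cultures for cytotoxicity.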

Measured: AC50

OCC(O)CC(F)(F)C(F)(F)C(F)(F)C(F)(F)F (stereo not drawn)
inactive: [1] | [2] | [3] | CD90, THY1 (gene 7070) | [4] | Decorin, DCN (gene 1634) | [5] | [6] | [7] | [8] | [9] | [10] | [11] | [12] | [13] | [14] | [15] | [16]
active: [1] 263 nM | [4] 0.22 µM

FC(F)(F)C(F)(F)C(F)(F)C(F)(F)C(F)(F)C(F)(F)CC[Si](Cl)(Cl)Cl
active: [9] 0.211 µM
inactive: [1] | [2] | [3] | CD90, THY1 (gene 7070) | [4] | [5] | [6] | [7] | [8] | [9] | [10] | [11] | [12] | [13] | [14] | [15] | [16]

OC(O)C(F)(F)C(F)(F)F
not listed: KRT18 (gene 3875)
inactive: all other assays above

O=C(F)C1(F)C(F)(F)C(F)(F)C(F)(F)C(F)(F)C1(F)F
not listed: KRT18 (gene 3875)
inactive: all other assays above

OCC(F)(F)C(F)(F)C(F)(F)CO
not listed: KRT18 (gene 3875)
inactive: all other assays above

NCC(F)(F)C(F)(F)C(F)(F)C(F)(F)C(F)(F)C(F)(F)F
inactive: [1] | [2] | [3] | CD90, THY1 (gene 7070) | [4] | Decorin, DCN (gene 1634) | [5] | [6] | [7] | [8] | [9] | [10] | [11] | [12] | [13] | [14] | [15] | [16]
active: [14] 778 nM

C=CC(=O)OCC(F)(F)C(F)(F)C(F)(F)COC(=O)C=C
active: [1] 15.3 µM and 11.7 µM | [2] 7.12 µM and 9.76 µM | [3] 16.5 µM and 14.3 µM | CD90, THY1 (gene 7070) 8.59 µM | [4] 10.8 µM | Decorin, DCN (gene 1634) 12.2 µM and 9.13 µM | KRT18 (gene 3875) 45.3 µM and 51.1 µM | [5] 10.6 µM | [7] 16.9 µM and 13.9 µM | [8] 50.2 µM | [10] 8.12 µM | [11] 20.7 µM and 23.4 µM | [12] 43.4 µM and 47.1 µM | [13] 30 µM and 25.7 µM | [14] 21.5 µM and 21.8 µM | [15] 50.7 µM and 45.9 µM | [16] 38.5 µM and 35.5 µM
inactive: CD90, THY1 (gene 7070) | [4] | [6] | [8] | [9]
